According to PubChem BioAssay (NCATS):
Records with an inconclusive call do not appear. Calls of active or inactive are those of the source. Calls follow the shape of the dose curve; as a rule, active = well fitted curve in the direction sought with a large enough effect; inconclusive = small, poorly fitted or top-dose-only effect, or another doubt; inactive = no such curve, though single readings can be large; an effect the other way counts as inactive or inconclusive.

Tests used:
[1] = molecular target: Glutathione peroxidase 1 (Homo sapiens) (UniProt P07203); assay: Primary qHTS Assay for Inhibitors of Recombinant Selenoprotein Glutathione Peroxidase 1 (GPX1) (AID 1845191); also: nearly all actives have a fitted effect of over 65% in size
Glutathione peroxidase 1 (Homo sapiens), sequence (P07203 whole entry, looked up): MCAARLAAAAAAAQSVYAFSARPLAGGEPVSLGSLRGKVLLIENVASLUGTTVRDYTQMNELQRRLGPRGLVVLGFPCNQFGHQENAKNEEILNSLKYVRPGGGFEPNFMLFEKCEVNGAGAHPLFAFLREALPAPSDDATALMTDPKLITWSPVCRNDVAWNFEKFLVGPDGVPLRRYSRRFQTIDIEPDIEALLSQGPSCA
Summary of the method: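 GR-coupled readout: NADPH consumption tracked by fluorescence, ex 340/em 450 nm, at t=0 and after 15 min at RT. Final mix 10 nM GPX1, 1 mM GSH, 0.5 mM CHP, 0.5 mM NADPH, 100 nM GR, 0.01% BSA, following 30 min enzyme–compound preincubation.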

[2] = molecular target: Phospholipid hydroperoxide glutathione peroxidase GPX4 (Homo sapiens) (UniProt P36969); assay: Primary qHTS Assay for Inhibitors of Recombinant Selenoprotein Glutathione Peroxidase 4 (GPX4) (AID 1845192); also: nearly all actives have a fitted effect of over 65% in size
Phospholipid hydroperoxide glutathione peroxidase GPX4 (Homo sapiens), sequence (P36969 whole entry, looked up): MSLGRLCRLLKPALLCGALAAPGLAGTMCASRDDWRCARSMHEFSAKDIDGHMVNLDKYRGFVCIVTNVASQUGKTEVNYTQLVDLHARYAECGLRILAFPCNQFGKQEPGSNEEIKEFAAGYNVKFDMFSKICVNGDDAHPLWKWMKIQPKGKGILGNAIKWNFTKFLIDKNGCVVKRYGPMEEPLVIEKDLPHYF
Summary of the method: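 Steps: GPX4 plus compound, 30 min RT; add GR/GSH/NADPH master mix; start with cumene hydroperoxide; read 340/450 nm fluorescence at 0 and 15 min. Finals were 200 nM GPX4, 1 mM GSH, 0.5 mM CHP, 0.5 mM NADPH, 100 nM GR.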

[3] = molecular target: Luciferin 4-monooxygenase (Photinus pyralis) (UniProt P08659); assay: Primary firefly luciferase (FLuc) qHTS assay for identification of artifact compounds. (AID 1845220); also: nearly all actives have a fitted effect of over 60% in size
Summary of the method: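 Enzymatic FLuc inhibition assay: compounds pre-exposed to luciferin/ATP (10 uM each) for 15 min, then purified P. pyralis enzyme at 10 nM added. Read-out: luminescence at 5 min.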

[4] = system: Nanoluciferase (engineered Oplophorus gracilirostris luciferase); assay: Primary Nanoluciferase (NLuc) qHTS assay for identification of artifact compounds. (AID 1845222);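 also: NLuc secreted into diluted conditioned medium of S16 cells; series mostly up to about 54 µM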
Summary of the method: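 S16 cell supernatant NLuc, 1:55; cpds qHTS; 15 min RT dark; Nano-Glo substrate 1:100, 5 min; luminescence; Hill fit of % inhibition.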

[5] = Primary redox qHTS assay for identification of artifact compounds. (AID 1845223)
Summary of the method: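 Redox-cycling detection via DTT (250 uM final) oxidation coupled to Amplex Red (25 uM)/HRP (250 mU/mL) in HBSS. 15 min preincubation plus 30 min after DTT, room temperature. Ex/Em 525/598 nm; 4-parameter Hill fit against DMSO and 10 uM DA3003.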

[6] = Primary fluorescence-based thiol-reactive (MSTI) qHTS assay for identification of artifact compounds. (AID 1845221);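 also: series mostly up to about 54 µM; thiol-reactive compounds lower the probe fluorescence signal; nearly all actives have a fitted effect of over 65% in size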
Summary of the method: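 Probe: MSTI 4 uM, PBS pH 7.4, 2% DMSO. Incubation 1 h, RT, light-protected. Readout fluorescence 525/598 nm.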

Measured: Potency

CCOCCn1nc(CC)c2nc(N3CCC(C(=O)O)CC3)nc(Nc3cc(C)ccn3)c21
not listed: [6]
inactive: all other assays above

O=C(/C=C/c1ccc(O)cc1)OC1[C@H](O)CC(O)(C(=O)O)C[C@H]1O (some centres not stated)
not listed: [6]
inactive: all other assays above

Cc1c2cc(c(C(=O)O)c1C)OC1OC(C(O)C(O)C1O)C(O)C(O)C1OC(O2)C(O)C(O)C1O (configuration not stated)
not listed: [6]
inactive: all other assays above

O=C1NC(Cc2ccccc2)C(=O)N2CCCC12 (configuration not stated)
not listed: [6]
inactive: all other assays above

C=C[C@H]1[C@H](O[C@@H]2O[C@H](CO)[C@@H](O)[C@H](O)[C@H]2O)OC=C(C(=O)OC)[C@H]1C[C@@H]1c2cc(O)c(O)cc2CCN1C(C)=O
not listed: [6]
inactive: all other assays above

O=S(=O)(c1ccc(S(=O)(=O)n2cnc3ccccc32)cc1)N1CCCCCC1
not listed: [6]
inactive: all other assays above

COc1cc(O)cc(C)c1C(=O)OC1C(CO)OC(OC2C(O)C(O)C(O)C(O)C2O)C(O)C1O (configuration not stated)
not listed: [6]
inactive: all other assays above

Cc1cc(NC(=O)Nc2ccc(F)c(F)c2)n(-c2ccccc2)n1
not listed: [6]
inactive: all other assays above

C=CC1(C)C=C2C(=O)OC(=O)C3=C(CCCC3(C)C)C2(O)CC1 (configuration not stated)
not listed: [6]
inactive: all other assays above

Nc1nc2c(c(N3CCNCC3)n1)CCC1=C2[C@@H]2CCCC[C@@H]2O1
not listed: [6]
inactive: all other assays above

O=C(O[C@H]1[C@@H]2C=CO[C@@H](O[C@@H]3O[C@H](CO)[C@@H](O)[C@H](O)[C@H]3O)[C@@H]2[C@@]2(CO)O[C@@H]12)c1ccccc1
not listed: [6]
inactive: all other assays above

COc1c2c(c(C)c3c1C(=O)OC3)O[C@@]1(C)CCC3(C(C)(C)O)OC(=O)CC[C@]3(C)[C@H]1C2 (some centres not stated)
not listed: [3]
inactive: all other assays above

c1cc(Nc2cc(C3CC3)[nH]n2)nc(Nc2ccc3nc[nH]c3c2)n1
not listed: [6]
inactive: all other assays above

CC(C)=CCC/C(C)=C/CO[C@@H]1O[C@H](CO)[C@@H](O)[C@H](O)[C@H]1O
inactive: [1] | [2] | [6] | [4]

CCN1CCN(Cc2ccc(NC(=O)c3ccc(C)c(NC(=O)c4cncc(-c5cccs5)c4)c3)cc2C(F)(F)F)CC1
not listed: [3]
inactive: all other assays above

COc1cc2c(cc1OC)[C@@H]1[C@H](O)[C@@H](OC)C=C3CCN(C2)[C@H]31
not listed: [6]
inactive: all other assays above

O=C1NC2CCc3nc4ccccc4c(=O)n3C2=Nc2ccccc21 (configuration not stated)
not listed: [3]
inactive: all other assays above

COc1ccc(-c2cnc(-c3cccc4c3-c3ccccc3C4=O)o2)cc1
not listed: [3]
inactive: all other assays above

COCCOc1cnc2ccn([C@H](C)c3nnc4c(F)cc(-c5cnn(C)c5)cn34)c(=O)c2c1
inactive: [1] | [2] | [6] | [4]

COc1ccc(-n2[nH]c(=O)c3[nH]c4cc(Cl)ccc4c(=O)c3c2=O)c(C)c1
inactive: [1] | [2] | [3] | [5]

COc1cc(O)cc(/C=C/c2ccc(O[C@@H]3O[C@H](CO)[C@@H](O)[C@H](O)[C@H]3O)cc2)c1
not listed: [6]
inactive: all other assays above

OC[C@H]1O[C@@H](Oc2cc(O)c3c(c2)O[C@@H](c2ccc(O)cc2)[C@H](O)C3)[C@H](O)[C@@H](O)[C@@H]1O
not listed: [6]
inactive: all other assays above

CC[C@@H](N)CNc1ccnc(-c2cc(-c3cnn(C)c3)ccc2O)n1
not listed: [6]
inactive: all other assays above

c1cc(OCCCN2CCCCC2)ccc1CN1CCCCC1
not listed: [6]
inactive: all other assays above

CC(=O)CCC1=C(C)C(O[C@@H]2O[C@H](CO)[C@@H](O)[C@H](O)[C@H]2O)C(O)CC1(C)C (some centres not stated)
not listed: [6]
inactive: all other assays above

O=C(NOCC(O)CO)c1ccc(F)c(F)c1Nc1ccc(I)cc1F (configuration not stated)
not listed: [3]
inactive: all other assays above
